Reference: PubChem BioAssay AID2314 (National Center for Advancing Translational Sciences (NCATS), 2010)
Screen size: about 300,000 compounds; about 37,000 (12%) were called active. Rule as the data show it: active = max response mostly above about 13% (no sharp cut-off); inactive = mostly below about 14%. For the sample, actives were picked, then their nearest neighbours and some compounds at random.

test: Cycloheximide Counterscreen for Small Molecule Inhibitors of Shiga Toxin; settings: cell reporter, cycloheximide protein synthesis inhibition counterscreen; hits give high values; also: read at 38.3 µM for the half of the compounds with a filed dose; 0% is about no effect

Compound	max response
Cc1cc([N+](=O)[O-])c(-c2ccc(/C=N/n3cnnc3)o2)cc1Cl	15.8% (inactive)
COc1cccc(-c2noc(C3CCCN(C(=O)c4ccc(F)cc4)C3)n2)c1 (configuration not stated)	20.6% (active)
CCCCn1ccnc1C(=O)c1cccc(S(=O)(=O)N2c3ccccc3CC2C)c1 (configuration not stated)	-2.53% (inactive)
CCOc1ccccc1NS(=O)(=O)c1cc2c3c(c1)C(C)C(=O)N3CCC2 (configuration not stated)	-3.18% (inactive)
CN(Cc1cnccn1)C(=O)c1cc(COc2cccc(C(F)(F)F)c2)on1	37.1% (active)
N#C/C(=C\c1ccc(N2CCOCC2)o1)C(=O)N1CCOCC1	1.71% (inactive)
COc1cccc(C(=O)OCc2cc(=O)oc3c(C)c(C)ccc23)c1OC	-3.37% (inactive)
Cn1nccc1C(=O)NC1CCCc2c1cnn2-c1ccccc1F (configuration not stated)	-0.344% (inactive)
Cc1ccc(CSCCNC(=O)CN(c2ccc(F)cc2)S(C)(=O)=O)cc1	-2.68% (inactive)
O=C(CN1C(=O)CC(c2ccccc2)=Nc2ccccc21)NC1CCCCC1	-1.57% (inactive)
COc1ccccc1C(=O)N(C1=NC(C)CS1)c1ccc(Cl)cc1 (configuration not stated)	-1.66% (inactive)
CC(C)CNC(=S)NC(=O)c1ccc(Cl)cc1	34.2% (active)
CC(=O)Nc1ccc(NC(=O)CN2CCCC(C)C2)c(Cl)c1 (configuration not stated)	22.7% (active)
COc1cccc(CNS(=O)(=O)c2ccc3c(c2)N(C(C)=O)CCS3)c1	3.83% (inactive)
Cc1cc2nc(C)n(CCCNC(=O)Nc3ccccc3)c2cc1C	-3.47% (inactive)
CN(Cc1ccccc1)C(=O)c1cccc(C(=O)N(C)Cc2ccccc2)c1	-3.47% (inactive)
COc1ccc(Cl)cc1NC(=O)Cn1nc(-c2ccc(C)cc2)n(C)c1=S	0.595% (inactive)
Oc1ccccc1CNc1ncc(Br)cc1Br	19.8% (active)
CCCC(=O)Nc1ccc(C(=O)N/N=C/c2ccc[nH]2)cc1	7.57% (inactive)
O=C(COc1ncnc2c(Cl)cc(Cl)cc12)N1CCN(S(=O)(=O)c2ccccc2)CC1	4.8% (inactive)
CC(C)CC(NC(=O)C1CCCN1C(=O)[C@@H](C)NC(=O)OCc1ccccc1)C(=O)NCC(N)=O (some centres not stated)	18.5% (inactive)
CCN(CC)c1ccc(/C=N/NC(=O)CNC(=O)c2cccnc2)cc1	-5.38% (inactive)
Cc1ccc(C2(C(F)(F)F)N=C3Sc4cc(C)cc(C)c4N3C(=O)N2)cc1 (configuration not stated)	18.6% (active)
COc1ccccc1OCCCC(=O)Nc1ccc2c(c1)OCCO2	32.1% (active)
O=C(Cc1ccccc1)Nc1cccc(C(=O)N/N=C/c2ccco2)c1	0.305% (inactive)
CN(C)S(=O)(=O)N1CCC(Oc2cccc(C(=O)NCCCC3CCCC3)c2)CC1	52.4% (active)
Cn1c(=O)c2c(nc(N/N=C/c3cccs3)n2Cc2ccc(Br)cc2)n(C)c1=O	10.1% (inactive)
